Shown are actives, neighbours in structure and some others; about 3.3% of the full set was active somewhere.
SMARCA2 activ: activators of SMARCA2 function | MG213 cells, MMTV-luciferase reporter, dexamethasone, overnight | hit rate 1% among 370,000 | activation, % at 9.1 µM; in the data active means activation above about 7.8%
Jurkat NFkB inh: lowers PMA/ionomycin-induced NF-kB signal in Jurkat cells; AID 435003; inhibition, % at 4 µM; hit rate 0.53% among 330,000; PMA/ionomycin-induced NF-kB luciferase reporter, luminescence; in the data active means inhibition above about 50%
697 NFkB inh: inhibitors of the PMA/ionomycin-induced NF-kB reporter in 697 B cells. 697 B-cell NF-kB luciferase reporter, 16 h. inhibition, % at 4 µM. hit rate 0.33% among 330,000. AID 435022; in the data active means inhibition above about 35%
esBAF inh: blocks esBAF chromatin remodeling in mouse ES cells; Bmi1-luciferase knock-in reporter, 24 h; 100% = twice the neutral-well signal; reporter increase, % at 12.5 µM; hit rate 2% among 350,000; in the data active means activation above about 40%; inconclusive means no clear call, values can overlap the other calls;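 further: a rise in the Bmi1 reporter signal indicates esBAF inhibition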
Gli-Sufu antag: Gli-Sufu pathway antagonism; Sufu-KO-LIGHT fibroblasts, Gli luciferase reporter luminescence; inhibition, % at 5 µM; hit rate 0.74% among 340,000; AID 588413;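 active means inhibition above about 55%, limit read from the data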
SMARCA2 conf: SMARCA2 activation, confirmation screen | hit rate 30% among 3,500 | MG213 cells, MMTV-luciferase with dexamethasone, luminescence, overnight; MG213 cells expressing E1A, Rb sequestered; DMSO wells 0%, reference activator 100% | shares compounds with SMARCA2 activ | activation, % at 9.1 µM;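 active means activation above its plate's cutoff, the mean activation of tested wells plus 3 SD, cut at about 7.9% in these data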
VP16 Luc act: activates GAL4-VP16 luciferase, flagging SMARCA2 activator hits | shares compounds with SMARCA2 activ | HEK293 GAL4-VP16 pG5luc reporter, luciferase luminescence; scaled: DMSO wells 0%, SAHA wells 100% | activation, % at 9.1 µM | hit rate 41% among 3,500 | AID 686939;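 active means activation above the solvent-only control well mean plus 3 SD, averaged across control plates, cut at about 5.2% in these data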
Numbers stand for hits; – = inactive; ? = inconclusive; · = not tested or not shown.

SMILES	SMARCA2 activ	Jurkat NFkB inh	697 NFkB inh	esBAF inh	Gli-Sufu antag	SMARCA2 conf	VP16 Luc act
CCCNC(=O)Nc1ccc2c(c1)OC[C@@H](C)N(Cc1ccccc1)C[C@@H](C)[C@@H](OC)CN(C)C2=O	·	·	·	–	·	·	·
CCOC(=O)c1nc(S(C)(=O)=O)ncc1Cl	34	–	–	–	–	–	–
O=C(CSc1ncn(-c2ccccc2)n1)Nc1ccc2c(c1)OCCO2	–	–	–	–	–	·	·
CC1CC(NC(=O)/C=C/C(=O)O)CC(C)(C)C1 (configuration not stated)	10	–	–	–	–	–	–
C[C@@H]1CN([C@@H](C)CO)C(=O)Cc2cc(NS(C)(=O)=O)ccc2O[C@@H]1CN(C)S(=O)(=O)c1ccc(Cl)cc1	·	·	·	–	·	·	·
C[C@H](CO)N1C[C@H](C)[C@H](CN(C)S(=O)(=O)c2ccc(Cl)cc2)Oc2ccc(NC(=O)CCN3CCOCC3)cc2C1=O	·	·	·	–	·	·	·
COc1cccc(C(=O)Nc2ccc(C)cc2)c1	11	–	–	–	–	–	6.6
CCCN1C[C@@H](C)[C@H](OC)CN(C)C(=O)c2cc(NC(=O)Nc3c(C)noc3C)ccc2OC[C@@H]1C	·	·	·	–	·	·	·
Cn1c(-c2ccccc2)c(/C=N/NC(=O)c2cccnc2)c2ccccc21	12	–	–	·	–	–	–
O=C(N/N=C/c1c(O)ccc2ccccc12)c1ccc(CO)nc1	–	–	–	–	–	·	·
COc1ccc2nc3cc(Cl)ccc3c(Nc3cc(CN4CCCC4)c(O)c(CN4CCCC4)c3)c2n1	68.0	–	–	–	·	256.3	–
CCc1nnc(NS(=O)(=O)c2ccc(N3C(=O)c4ccccc4C3=O)cc2)s1	11	–	–	·	–	–	–
COc1ccc(C(=O)c2sc(Nc3ccccc3F)nc2N)cc1	16	–	–	–	–	11	12
CN1C(=O)c2cc(NC(=O)C3CCCCC3)ccc2OC[C@@H]2O[C@@H](CC(=O)NC3CCCC3)CC[C@@H]21	·	·	·	–	·	·	·
Cc1cccc(Cn2ncc(Cl)c(Cl)c2=O)c1	10	–	–	–	–	–	–
COc1ccc(C(C)=O)cc1CN1C(=O)NC2(CCCCCCC2)C1=O	11	–	–	–	–	–	–
O=C(Nc1cc2c(oc1=O)CCCC2=O)c1ccc(Cl)cc1	9.4	–	–	–	–	–	–
Cc1cc(C)c(C#N)c(SCc2cc3c(cc2Cl)OCO3)n1	13	–	–	·	–	–	–
Cc1ccc(C(=O)CSc2nnc(-c3ccco3)n2Cc2ccccc2)cc1	11	–	–	–	–	–	–
Cc1ccc(-c2csc(NC(=O)c3c(C)noc3C)n2)cc1	–	–	–	–	–	·	·
O=C(N/N=C/c1c(-c2ccccc2)[nH]c2ccccc12)c1cccnc1	–	–	–	·	–	·	·
O=C(CC1CC1)N[C@H]1CC[C@H](CCNS(=O)(=O)c2ccc(F)cc2)O[C@@H]1CO	·	·	·	–	·	·	·
CCc1nnc(NS(=O)(=O)c2ccc(N)cc2)s1	–	–	–	–	–	·	·
C[C@H](CO)N1C[C@H](C)[C@H](CN(C)Cc2ccc(O)cc2)OCc2cn(nn2)CCCC1=O	·	·	·	–	·	·	·
C[C@@H]1CN([C@H](C)CO)C(=O)c2cccc(NC(=O)Nc3ccc4c(c3)OCO4)c2O[C@@H]1CN(C)C(=O)Nc1ccc2c(c1)OCO2	·	·	·	–	·	·	·
SMILES	SMARCA2 activ	Jurkat NFkB inh	697 NFkB inh	esBAF inh	Gli-Sufu antag	SMARCA2 conf	VP16 Luc act
COc1ccc(S(=O)(=O)N2Cc3ccccc3CC2C(=O)Nc2nccs2)cc1 (configuration not stated)	9.8	–	–	50	–	–	–
COc1ccccc1NC(=O)c1cccnc1	8.7	–	–	–	–	–	–
O=C1C(Sc2ccccc2)=C[C@@]2(O)CC[C@@H](O)[C@]1(Sc1ccccc1)[C@H]2O	12.3	·	·	·	·	10.3	–
Cc1cc2[nH]c3c(c[n+](C)c4ccccc34)c2cc1C	112	–	–	·	–	–	–
COc1ccc(C(=O)OCCc2ccc(O)cc2)cc1	9.2	–	–	50	–	8.6	12
C=C1C(=O)OC2C1CCC(C)C1C=CC(=O)C12C (configuration not stated)	21.3	·	·	–	–	21.4	–
Fc1ccc(-n2cc(-c3ccccc3)[n+]3c2SCC3)cc1	–	–	–	·	–	·	·
COc1ccc(S(=O)(=O)Nc2ccc3c(c2)C(=O)N([C@H](C)CO)C[C@@H](C)[C@H](CN(C)C(=O)Nc2c(C)noc2C)O3)cc1	·	·	·	–	·	·	·
Cc1ccc(CONC(=O)c2ccc(OC(F)F)cc2)cc1	–	–	–	–	–	·	·
O=C(C[C@@H]1C=C[C@@H](NC(=O)C2CCC2)[C@H](CO)O1)NCc1ccncc1	·	·	·	–	·	·	·
CCN1CCc2c(OCC(=O)N3CCC(C)CC3)cccc2C1=O	8.4	–	–	–	–	–	–
COc1ccccc1-c1nnc(-c2ccc(C)cc2)o1	13	–	–	·	–	–	7.1
CO[C@@H](CN(C)C(=O)C1CCOCC1)[C@H](C)CN(C(=O)Nc1ccc(F)cc1)[C@H](C)CO	·	·	·	–	·	·	·
Cc1ccc(C(=O)OCc2cc(=O)n3c(C)csc3n2)s1	8.8	–	–	–	–	–	–
O=C(Nc1ccc2c(c1)OCO2)N1CCN(Cc2ccco2)CC1	11	–	–	·	–	–	12
COCC(=O)Nc1ccc2c(c1)C(=O)N(C)C[C@@H](OC)[C@@H](C)CN(Cc1cccnc1)[C@@H](C)CO2	·	·	·	–	·	·	·
COC(=O)C(Cc1ccc(O)cc1)N1Cc2ccccc2C1=O (configuration not stated)	9.1	–	–	?	–	–	9.3
Cc1ccccc1S(=O)(=O)NCC[C@H]1CC[C@H](NS(=O)(=O)c2ccccc2C)[C@@H](CO)O1	·	·	·	–	·	·	·
C[C@@H]1CN([C@@H](C)CO)S(=O)(=O)c2ccc(-c3ccccc3)cc2O[C@H]1CN(C)C(=O)Cc1ccccc1	·	·	·	–	·	·	·
CC1(C)CC(NC(=O)c2cc(Cl)ccc2Cl)CC(C)(C)N1	10	–	–	–	–	–	–
CC(C)/C=C1\CCc2c([nH]c3ccccc23)C1=O	–	–	–	·	–	·	·
COCCCNC(=O)/C=C/c1ccc(Cl)cc1	12	–	–	–	–	–	–
CC(C)N1CCc2c(sc(NC(=O)c3ccc4ccccc4c3)c2C(N)=O)C1	–	–	–	–	–	·	·
CC(CCc1ccccc1)NC(=O)C(=O)Nc1ccccc1 (configuration not stated)	8.9	–	–	·	–	11	9.8
CN1CCN(c2ccc(NC(=O)c3ccco3)cc2Cl)CC1	–	–	–	–	–	·	·

Bioassay records (PubChem)
